From PubChem BioAssay (NCI) come the findings set out here.

Some test systems named below: NCI-H23 lung; NCI-H226 lung; NCI-H322M lung; HOP-62 NSCLC; NCI-H460 lung; HOP-92 NSCLC; NCI-H522 lung; A549/ATCC NSCLC; 786-0 renal; COLO 205 colon; DU-145 prostate; K-562 leukemia; MALME-3M melanoma; MDA-MB-231 breast; RXF 393 renal; SF-268 CNS; SF-295 CNS; SF-539 CNS; UACC-257 melanoma; M14 melanoma.
Assay in all cases: NCI-60 one-dose screen, 48 h (100 = growth as untreated, 0 = no growth, -100 = all killed)
Details in all cases: 10 µM unless noted

This is part of a sample that, as a whole, favours compounds with a hit. Of some 83,000 tested, about 20% had one in any assay.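 How to read the values: 0–100, growth inhibition (40 = 60% inhibited); 0, no net growth; -100 to 0, cell death (-40 = 40% of starting cells died; -100 = all dead).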 A number with no mark means an inactive call. Activity calls are given as the source filed them. How the source made its calls: active means growth percent below 10; inactive means the rest.

Regarding `Cc1c(-c2cnc3ccc(Cl)cc3c2C(=O)O)nnn1-c1ccc(Cl)cc1`, the growth in the experiment on NCI-H23 lung was 103%; with NCI-H226 lung, 102%; in the experiment on NCI-H322M lung it was 93.6%; in the experiment on HOP-62 NSCLC it was 89.4%; with NCI-H460 lung, 107%; in the experiment with HOP-92 NSCLC, 88.7%. Besides, the growth was 89.1% in the experiment with NCI-H522 lung; 97.1% in the experiment on A549/ATCC NSCLC; 62.7% in the experiment on 786-0 renal; 93.8% in the experiment on COLO 205 colon; 114% with DU-145 prostate; 101% in the experiment on K-562 leukemia. The growth is 99.6% in the experiment on MALME-3M melanoma; 85.8% in the experiment on MDA-MB-231 breast; 122% with RXF 393 renal; 111% with SF-268 CNS; 97.7% in the experiment on SF-295 CNS; 99.6% in the experiment with SF-539 CNS. Further, the growth in the experiment with UACC-257 melanoma was 95.9%; in the experiment on M14 melanoma it was 69.8%.
Turning to `N#C/C(=C\c1cccc2cnccc12)N1N=NC2C=CC=CC21` (stereo not given), the growth in the experiment with NCI-H23 lung was 48.5%; in the experiment with NCI-H226 lung, 68.7%; in the experiment on NCI-H322M lung, 67.2%; with HOP-62 NSCLC it was 79.9%; with NCI-H460 lung it was 40.8%; with HOP-92 NSCLC it was -14.6% (active). The growth in the experiment with NCI-H522 lung is 14.1%; with A549/ATCC NSCLC, 64.2%; in the experiment on 786-0 renal it was 53.1%; with COLO 205 colon, 47.4%; with DU-145 prostate, 8.33% (active); in the experiment with K-562 leukemia, 12.4%. Further, the growth is 36% in the experiment on MALME-3M melanoma; 9.44% (active) in the experiment on MDA-MB-231 breast; -17.1% (active) with RXF 393 renal; 56.6% in the experiment on SF-268 CNS; 98.4% with SF-295 CNS; 45.7% in the experiment with SF-539 CNS. The growth in the experiment on UACC-257 melanoma is 46.9%; in the experiment on M14 melanoma, 32.6%.
`Cc1ccc2c(c1)CC(O)CC1C(=O)N(CCO)CC(=O)N21` (stereo not given): the growth in the experiment with NCI-H23 lung is 99.3%; in the experiment on NCI-H226 lung, 95.9%; in the experiment on NCI-H322M lung it was 105%; in the experiment on HOP-62 NSCLC, 101%; in the experiment with NCI-H460 lung it was 109%; in the experiment with HOP-92 NSCLC, 124%. For the same compound, the growth in the experiment on NCI-H522 lung was 82.5%; with A549/ATCC NSCLC, 76.6%; with 786-0 renal, 104%; with COLO 205 colon, 110%; with DU-145 prostate it was 111%; with K-562 leukemia, 101%. The growth was 100% with MALME-3M melanoma; 92.4% with MDA-MB-231 breast; 90.5% in the experiment on RXF 393 renal; 99.7% in the experiment on SF-268 CNS; 101% in the experiment with SF-295 CNS; 102% in the experiment with SF-539 CNS. The growth in the experiment on UACC-257 melanoma is 81.1%; with M14 melanoma, 103%.
Take `CCCCCC(C)(O)C(C(=O)O)c1ccccc1` (stereo not given): the growth with NCI-H23 lung is 107%; in the experiment on NCI-H226 lung, 104%; in the experiment on NCI-H322M lung, 104%; with HOP-62 NSCLC it was 101%; with NCI-H460 lung, 109%; in the experiment on HOP-92 NSCLC, 94.1%. In addition, the growth was 95% with NCI-H522 lung; 99.6% in the experiment with A549/ATCC NSCLC; 99.2% in the experiment with 786-0 renal; 118% with COLO 205 colon; 114% in the experiment with DU-145 prostate; 121% with K-562 leukemia. In addition, the growth in the experiment with MALME-3M melanoma is 93.9%; in the experiment with MDA-MB-231 breast, 102%; in the experiment with RXF 393 renal, 110%; in the experiment with SF-268 CNS, 107%; in the experiment on SF-295 CNS, 103%; in the experiment on SF-539 CNS, 95.4%. Further, the growth in the experiment with UACC-257 melanoma was 102%; in the experiment on M14 melanoma it was 96.7%.
On to `Cc1ccc(C2(C)NC(=O)N(CC(=O)Nc3cccc(C)c3)C2=O)cc1` (stereo not given), for which the growth is 96.5% in the experiment with NCI-H23 lung; 84.5% in the experiment on NCI-H226 lung; 102% in the experiment on NCI-H322M lung; 102% with HOP-62 NSCLC; 97.8% in the experiment on NCI-H460 lung; 63.8% in the experiment on HOP-92 NSCLC. Besides, the growth in the experiment on NCI-H522 lung was 77.2%; in the experiment with A549/ATCC NSCLC, 101%; in the experiment with 786-0 renal, 104%; in the experiment with COLO 205 colon, 116%; with DU-145 prostate, 110%; in the experiment with K-562 leukemia it was 112%. For the same compound, the growth was 100% in the experiment with MALME-3M melanoma; 99.4% with MDA-MB-231 breast; 101% in the experiment on RXF 393 renal; 104% in the experiment with SF-268 CNS; 107% in the experiment on SF-295 CNS; 103% with SF-539 CNS. Besides, the growth in the experiment on UACC-257 melanoma is 101%; in the experiment on M14 melanoma it was 110%.
As for `Cn1nc(-c2ccc(Cl)cc2)nc2c(=O)n(C)c(=O)nc1-2`, the growth with NCI-H23 lung is -45% (active); in the experiment on NCI-H226 lung, -51.4% (active); in the experiment with NCI-H322M lung it was -68.5% (active); in the experiment with HOP-62 NSCLC, -72.9% (active); in the experiment with NCI-H460 lung, 0.75% (active); with HOP-92 NSCLC it was -28.9% (active). Moreover, the growth is -75.4% (active) in the experiment with NCI-H522 lung; -25.2% (active) in the experiment with A549/ATCC NSCLC; -82.2% (active) with 786-0 renal; -90.6% (active) with COLO 205 colon; -97.5% (active) in the experiment on DU-145 prostate; -52.7% (active) in the experiment with K-562 leukemia. The growth is -90.1% (active) in the experiment on MALME-3M melanoma; -24.9% (active) in the experiment on MDA-MB-231 breast; -30.8% (active) with RXF 393 renal; -19.8% (active) with SF-268 CNS; -29.6% (active) in the experiment with SF-295 CNS; -99.2% (active) with SF-539 CNS. Moreover, the growth in the experiment on UACC-257 melanoma was -83.4% (active); in the experiment with M14 melanoma, -91.9% (active).
Consider `O=C1c2cccnc2C(=O)c2c1c(C(=O)OCCCN1CCOCC1)c1ccccn21`, for which the growth with NCI-H23 lung was -32.1% (active); in the experiment on NCI-H226 lung, -6.42% (active); in the experiment with NCI-H322M lung it was -51.5% (active); with HOP-62 NSCLC, -25.6% (active); in the experiment with NCI-H460 lung, -60% (active); with HOP-92 NSCLC it was -20.6% (active). The growth was -75.1% (active) in the experiment on NCI-H522 lung; -25% (active) with A549/ATCC NSCLC; -18.4% (active) in the experiment on 786-0 renal; -75.8% (active) in the experiment with COLO 205 colon; -84.2% (active) in the experiment with DU-145 prostate; -20.2% (active) in the experiment with K-562 leukemia. In addition, the growth in the experiment with MALME-3M melanoma is -53.9% (active); in the experiment with MDA-MB-231 breast, 14.1%; in the experiment with RXF 393 renal it was 3.94% (active); in the experiment with SF-268 CNS, 5.83% (active); in the experiment on SF-295 CNS, -4.43% (active); in the experiment with SF-539 CNS, -43.2% (active). The growth is -85.6% (active) in the experiment with UACC-257 melanoma and -81.2% (active) in the experiment with M14 melanoma.
In the case of `c1ccc2[nH]c(-c3ccc(-c4nccc5c4[nH]c4ccccc45)cc3)nc2c1`, the growth was 69.1% in the experiment with NCI-H23 lung; 77.4% in the experiment with NCI-H226 lung; 58.7% with NCI-H322M lung; 86.1% in the experiment with HOP-62 NSCLC; 42.9% in the experiment with NCI-H460 lung; 92.4% with HOP-92 NSCLC. For the same compound, the growth was 27.3% in the experiment on NCI-H522 lung; 45.7% with A549/ATCC NSCLC; 2.97% (active) with 786-0 renal; 44.9% in the experiment with COLO 205 colon; 67.4% in the experiment with DU-145 prostate; 3.52% (active) with K-562 leukemia. The growth in the experiment with MALME-3M melanoma is 90.4%; with MDA-MB-231 breast it was 30.2%; in the experiment with RXF 393 renal, 44.6%; in the experiment with SF-268 CNS, 52.3%; with SF-295 CNS, 75.1%; in the experiment on SF-539 CNS it was -40.4% (active). The growth with UACC-257 melanoma is 81.8%; in the experiment on M14 melanoma, 72.8%.
